The results in this text go back to PubChem BioAssay (NCI).

Compounds without any hit were thinned out: in the full panel of roughly 79,000, 15% have a hit. Active and inactive are the calls of the source. Rule as the data show it: active = growth inhibition above about 70%; inactive = the rest.

The nature of this assay: NCI Yeast Anticancer Drug Screen. Data for the mec2-1 strain (AID 157). The note with it: S. cerevisiae mec2-1 strain, at 50.0 µM, active compounds read high. The gist of the method:
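Vehicle-treated cultures served as reference for growth inhibition of compound-exposed mec2-1 yeast.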
Regarding `Cc1ccc(C(N)=O)cc1`, the growth inhibition was -8.65% (inactive).

`O=C1CC2(CCN(Cc3ccccc3)CC2)C(=O)N1N1CCCCC1`: the growth inhibition is 33.3% (inactive).

Take `O=[N+]([O-])c1ccc(SN2CCCCC2CC2CCCCC2)c([N+](=O)[O-])c1` (stereo not drawn): the growth inhibition is -4.6% (inactive).

As for `O=P(OC1=NCCN1Cc1ccccc1)(OC1=NCCN1Cc1ccccc1)N1CC1`, the growth inhibition was 5.6% (inactive).

`Nc1ccc(N(C(=O)c2ccccc2)C(=O)c2ccccc2)c(-c2ccccc2)c1`: the growth inhibition is 8.95% (inactive).

As to `C[C@@H](CC(=O)O)OC1OC(COC(=O)C(C)(C)C)C(OC(=O)C(C)(C)C)C(OC(=O)C(C)(C)C)C1OC(=O)C(C)(C)C` (stereo partly drawn), the growth inhibition is -45.1% (inactive).

Take `OCCNCc1cccc(-c2ccccc2)c1O`: the growth inhibition is 3% (inactive).

As for `Cc1ccc2cccnc2c1`, the growth inhibition was -4.6% (inactive).

In the case of `NCCNC(=O)c1ccccc1`, the growth inhibition was 1.8% (inactive).

Take `COC(=O)N1N=C(c2ccccc2)C(C(=O)OC)(C(=O)OC)c2ccccc21`: the growth inhibition is 11.9% (inactive).

Regarding `CCOP(=O)(OCC)C(Cc1cn(S(=O)(=O)c2ccc(C)cc2)cn1)C(=O)O` (stereo not drawn), the growth inhibition is 12.5% (inactive).

For the compound `O=C(O)c1cc(C(=O)O)nc(C(=O)O)c1`, the growth inhibition is -12.1% (inactive).

For the compound `NC(=O)N/N=C/c1ccccc1N`, the growth inhibition was -6.75% (inactive).

Take `O=C(O)C1OCOC2C(CO)OCOC12` (stereo not drawn): the growth inhibition was -5.35% (inactive).

As to `CC(C)(C)/C(=N\O)c1ccccc1`, the growth inhibition was -13.6% (inactive).

With `CN(C)CCN(C)CC(C)(C)C(=O)/C=C/c1ccccc1`, the growth inhibition was 2.55% (inactive).

Take `CC(c1ccccc1)C1(C)NC(=O)NC1=O` (stereo not drawn): the growth inhibition is -24.7% (inactive).

As to `CC(=O)OCCn1c([N+](=O)[O-])cnc1/C=[N+](/C)[O-]`, the growth inhibition was 16.9% (inactive).
